{
  "source": "the supplement of paper PMC9135407",
  "test_system": "primary human hepatic stellate cells (donor 1)",
  "experiment": "scaled lipid accumulation score (0 = DMSO-like, 1 = nortriptyline-like); higher = stronger HSC inactivation (lipid re-accumulation), active = hit call of the paper",
  "conditions": "48 h",
  "key": {"[1]": {"conditions": "library stock concentration: 10 mM"}, "[2]": {"conditions": "library stock concentration: 3.33 mM"}, "[3]": {"conditions": "library stock concentration: 1 mM"}, "[4]": {"conditions": "library stock concentration: 5.2 mM"}},
  "note": "“And” between values parts separate entries of the source, which are not always exact repeats. Equal entries are not always repeated. Structures can show the parent of a compound that is named as a salt. The whole screen tested about 5,800 compounds, of which about 620 (11%) showed activity. Shown is part of a subset that was picked to be rich in actives. Unmarked numbers belong to inactive results.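 The calls were made as follows: active = score above a cut-off or among the top three wells of a plate; in these data no inactive exceeds 0.85.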",
  "data": [
    {"smiles": "CN(C)CCCN1c2ccccc2CCc2ccccc21.Cl", "note": "[Imipramine hydrochloride]", "values": [
      {"measurement": "scaled lipid accumulation score", "setting": "[1]", "value": "1.1 (active)"}
    ]},
    {"smiles": "CN(CCCN1c2ccccc2CCc2ccccc21)CC(=O)c1ccc(Cl)cc1", "values": [
      {"measurement": "scaled lipid accumulation score", "setting": "[1]", "value": 0.191}
    ]},
    {"smiles": "CN(C)CCN1C(=O)c2ccccc2N(C)c2ccccc21", "note": "[Dibenzepine HCl]", "values": [
      {"measurement": "scaled lipid accumulation score", "setting": "library stock concentration: 6.8 mM", "value": "≤ 0"}
    ]},
    {"smiles": "CN(C)CCCN1c2ccccc2CCc2ccccc21", "values": [
      {"measurement": "scaled lipid accumulation score", "setting": "[1]", "value": 0.493}
    ]},
    {"smiles": "CN(C)CCCN1c2ccccc2CCc2ccc(Cl)cc21.Cl", "note": "[Clomipramine hydrochloride] [listing 1 of 2 here]", "values": [
      {"measurement": "scaled lipid accumulation score", "setting": "[1]", "value": "1.01 (active)"}
    ]},
    {"smiles": "CN(C)CCCN1c2ccccc2CCc2ccccc21", "note": "[Imipramine HCl]", "values": [
      {"measurement": "scaled lipid accumulation score", "setting": "library stock concentration: 7.1 mM", "value": 0.618}
    ]},
    {"smiles": "CN(C)CCCN1c2ccccc2CCc2ccc(Cl)cc21", "values": [
      {"measurement": "scaled lipid accumulation score", "setting": "[1]", "value": 0.755}
    ]},
    {"smiles": "CN(C)CCCN1c2ccccc2CCc2ccccc21", "note": "[Imipramine hydrochloride]", "values": [
      {"measurement": "scaled lipid accumulation score", "value": 0.652},
      {"measurement": "scaled lipid accumulation score", "setting": "library stock concentration: 6.3 mM", "value": 0.714},
      {"measurement": "scaled lipid accumulation score", "setting": "[1]", "value": 0.59}
    ]},
    {"smiles": "CN(C)CCCN1c2ccccc2CCc2ccc(Cl)cc21", "note": "[Clomipramine HCl]", "values": [
      {"measurement": "scaled lipid accumulation score", "setting": "[2]", "value": 0.402}
    ]},
    {"smiles": "CN(C)CCCN1c2ccccc2CCc2ccc(Cl)cc21.Cl", "note": "[Clomipramine hydrochloride] [listing 2 of 2 here]", "values": [
      {"measurement": "scaled lipid accumulation score", "value": "0.968 (active)"}
    ]},
    {"smiles": "CN(CCCN1c2ccccc2CCc2ccccc21)CC(=O)c1ccc(Cl)cc1", "note": "[Lofepramine]", "values": [
      {"measurement": "scaled lipid accumulation score", "setting": "[1]", "value": 0.323}
    ]},
    {"smiles": "C[C@@H]1CC[C@@]2(OC1)O[C@H]1C[C@H]3[C@@H]4CC=C5C[C@@H](O)CC[C@]5(C)[C@H]4CC[C@]3(C)[C@H]1[C@@H]2C", "note": "[Diosgenin]", "values": [
      {"measurement": "scaled lipid accumulation score", "setting": "[1]", "value": "≤ -0.027"}
    ]},
    {"smiles": "CCCCCCCCCCCCCCCC(=O)OC[C@@H](O)COP(=O)(O)O", "note": "[1-Palmitoyl Lysophosphatidic Acid (sodium salt)]", "values": [
      {"measurement": "scaled lipid accumulation score", "setting": "[3]", "value": 0.001}
    ]},
    {"smiles": "CCCCCCCCCCCCCCCCOC[C@H](CO)SC(C)=O", "note": "[2-thio-Acetyl MAGE]", "values": [
      {"measurement": "scaled lipid accumulation score", "setting": "[3]", "value": "≤ 0"}
    ]},
    {"smiles": "CCCCCC/C=C/C=C\\CCCCCCCC(=O)O", "note": "[9(Z),11(E)-Conjugated Linoleic Acid]", "values": [
      {"measurement": "scaled lipid accumulation score", "setting": "[3]", "value": 0.029}
    ]},
    {"smiles": "CCCCCNC(=N)N/N=C/c1c[nH]c2ccc(OC)cc12", "values": [
      {"measurement": "scaled lipid accumulation score", "setting": "[1]", "value": 0.13}
    ]},
    {"smiles": "CCCCCNC(=N)N/N=C/c1c[nH]c2ccc(OC)cc12", "note": "[Tegaserod maleate]", "values": [
      {"measurement": "scaled lipid accumulation score", "setting": "[1]", "value": "≤ -0.027"}
    ]},
    {"smiles": "CCCCCNC(=N)N/N=C/c1c[nH]c2ccc(OC)cc12", "note": "[Tegaserod]", "values": [
      {"measurement": "scaled lipid accumulation score", "setting": "[1]", "value": "≤ -0.027"}
    ]},
    {"smiles": "Cc1cc(-c2ccc(/N=N/c3ccc4c(S(=O)(=O)O)cc(S(=O)(=O)O)c(N)c4c3O)c(C)c2)ccc1/N=N/c1ccc2c(S(=O)(=O)O)cc(S(=O)(=O)O)c(N)c2c1O", "values": [
      {"measurement": "scaled lipid accumulation score", "setting": "[1]", "value": 0.033}
    ]},
    {"smiles": "CCCCC[C@H](O)/C=C/[C@@H]1[C@H](C/C=C\\CCCC(=O)O)[C@H](O)C[C@H]1O", "note": "[8-iso Prostaglandin F2.beta.]", "values": [
      {"measurement": "scaled lipid accumulation score", "setting": "[3]", "value": 0.004}
    ]},
    {"smiles": "CN(C)CCCN1c2ccccc2CCc2ccc(Cl)cc21.Cl", "note": "[Clomipramine HCl]", "values": [
      {"measurement": "scaled lipid accumulation score", "setting": "[1]", "value": "0.83 (active)"}
    ]},
    {"smiles": "CC[N+]1(C)C2CCC1CC(OC(=O)C1CCC(C(=O)OC3CC4CCC(C3)[N+]4(C)CC)(c3ccccc3)c3ccccc31)C2", "note": "(stereo not drawn) [beta- Belladonnine dichloroethylate]", "values": [
      {"measurement": "scaled lipid accumulation score", "value": "≤ 0"}
    ]},
    {"smiles": "Cc1c(C(N)=O)cc([N+](=O)[O-])cc1[N+](=O)[O-]", "note": "[Dinitolmide]", "values": [
      {"measurement": "scaled lipid accumulation score", "setting": "[2]", "value": "≤ 0"},
      {"measurement": "scaled lipid accumulation score", "setting": "[1]", "value": "≤ -0.001 and ≤ -0.027"}
    ]},
    {"smiles": "NC1CONC1=O", "note": "(racemic) [DL-Cycloserine]", "values": [
      {"measurement": "scaled lipid accumulation score", "setting": "[1]", "value": "≤ 0"}
    ]},
    {"smiles": "COc1cc2nc(N3CCN(C(=O)C4COc5ccccc5O4)CC3)nc(N)c2cc1OC", "note": "(centres undefined) [Doxazosin mesylate]", "values": [
      {"measurement": "scaled lipid accumulation score", "value": "≤ 0"},
      {"measurement": "scaled lipid accumulation score", "setting": "library stock concentration: 4.4 mM", "value": 0.151},
      {"measurement": "scaled lipid accumulation score", "setting": "[1]", "value": 0.85}
    ]},
    {"smiles": "COc1cc2nc(N(C)CCCNC(=O)C3CCCO3)nc(N)c2cc1OC", "note": "(centres undefined)", "values": [
      {"measurement": "scaled lipid accumulation score", "setting": "[1]", "value": "≤ 0"}
    ]},
    {"smiles": "COc1cc2nc(N3CCN(C(=O)C4CCCO4)CC3)nc(N)c2cc1OC", "note": "(centres undefined) [Terazosin HCl]", "values": [
      {"measurement": "scaled lipid accumulation score", "setting": "[2]", "value": "≤ 0"},
      {"measurement": "scaled lipid accumulation score", "setting": "[4]", "value": 0.009},
      {"measurement": "scaled lipid accumulation score", "setting": "[1]", "value": "≤ 0"}
    ]},
    {"smiles": "COc1cc2nc(N3CCN(C(=O)C4COc5ccccc5O4)CC3)nc(N)c2cc1OC", "note": "(centres undefined) [Doxazosin Mesylate]", "values": [
      {"measurement": "scaled lipid accumulation score", "setting": "[2]", "value": "≤ 0"},
      {"measurement": "scaled lipid accumulation score", "setting": "[1]", "value": 0.473}
    ]},
    {"smiles": "COc1cc2nc(N3CCN(C(=O)c4ccco4)CC3)nc(N)c2cc1OC", "note": "[Prazosin HCl]", "values": [
      {"measurement": "scaled lipid accumulation score", "setting": "[4]", "value": 0.728}
    ]},
    {"smiles": "COc1cc2nc(N(C)CCCNC(=O)C3CCCO3)nc(N)c2cc1OC", "note": "(centres undefined) [Alfuzosin HCl]", "values": [
      {"measurement": "scaled lipid accumulation score", "setting": "[2]", "value": "≤ 0"},
      {"measurement": "scaled lipid accumulation score", "setting": "[1]", "value": "≤ 0"}
    ]},
    {"smiles": "COc1cc2nc(N3CCN(C(=O)C4COc5ccccc5O4)CC3)nc(N)c2cc1OC", "note": "(centres undefined) [Doxazosin]", "values": [
      {"measurement": "scaled lipid accumulation score", "setting": "[1]", "value": 0.539}
    ]},
    {"smiles": "COc1cc2nc(N3CCN(C(=O)c4ccco4)CC3)nc(N)c2cc1OC", "note": "[Prazocin]", "values": [
      {"measurement": "scaled lipid accumulation score", "setting": "library stock concentration: 13 mM", "value": "1.03 (active)"}
    ]},
    {"smiles": "COc1cc2nc(N3CCN(C(=O)c4ccco4)CC3)nc(N)c2cc1OC.Cl", "note": "[Prazosin hydrochloride]", "values": [
      {"measurement": "scaled lipid accumulation score", "setting": "[1]", "value": "1.35 (active)"}
    ]},
    {"smiles": "COc1cc2nc(N3CCN(C(=O)C4CCCO4)CC3)nc(N)c2cc1OC", "note": "(centres undefined) [Terazosin]", "values": [
      {"measurement": "scaled lipid accumulation score", "setting": "library stock concentration: 9.6 mM", "value": "≤ 0"},
      {"measurement": "scaled lipid accumulation score", "setting": "[1]", "value": 0.162}
    ]},
    {"smiles": "COc1cc2nc(N3CCN(C(=O)C4CCCO4)CC3)nc(N)c2cc1OC", "note": "(centres undefined) [Terazosin hydrochloride]", "values": [
      {"measurement": "scaled lipid accumulation score", "value": "≤ 0"},
      {"measurement": "scaled lipid accumulation score", "setting": "[1]", "value": "≤ -0.006"}
    ]},
    {"smiles": "COc1cc2nc(N(C)CCCNC(=O)C3CCCO3)nc(N)c2cc1OC", "note": "(centres undefined) [Alfluzocin]", "values": [
      {"measurement": "scaled lipid accumulation score", "setting": "[1]", "value": 0.025}
    ]},
    {"smiles": "COc1cc2nc(N3CCN(C(=O)c4ccco4)CC3)nc(N)c2cc1OC", "note": "[Prazosin]", "values": [
      {"measurement": "scaled lipid accumulation score", "setting": "[1]", "value": "1 (active)"}
    ]},
    {"smiles": "COc1cc2nc(N3CCN(C(=O)c4ccco4)CC3)nc(N)c2cc1OC", "note": "[Prazosin hydrochloride]", "values": [
      {"measurement": "scaled lipid accumulation score", "value": 0.676},
      {"measurement": "scaled lipid accumulation score", "setting": "library stock concentration: 4.8 mM", "value": 0.682},
      {"measurement": "scaled lipid accumulation score", "setting": "[1]", "value": "0.361 and 0.672"}
    ]},
    {"smiles": "COc1cc2nc(N(C)CCCNC(=O)C3CCCO3)nc(N)c2cc1OC", "note": "(centres undefined) [Alfluzosin]", "values": [
      {"measurement": "scaled lipid accumulation score", "setting": "library stock concentration: 5.1 mM", "value": "≤ 0"}
    ]},
    {"smiles": "COc1cc2nc(N(C)CCCNC(=O)C3CCCO3)nc(N)c2cc1OC", "note": "(centres undefined) [Alfuzosin hydrochloride]", "values": [
      {"measurement": "scaled lipid accumulation score", "value": "≤ 0"},
      {"measurement": "scaled lipid accumulation score", "setting": "[1]", "value": 0.274}
    ]}
  ]
}
